Structures can show the parent of a compound that is named as a salt. Where two headings read alike, the source gives them in different places. About 130 (2.5%) of roughly 5,300 compounds showed an effect of 50% or more. The sample as a whole holds a higher share of strong results than the screen did.
Test system: M. mycetomatis strain mm55
Details: primary screen, metabolic activity vs growth control, 96 h, 2 µM, inhibitor

| SMILES | % viability [%] | % viability (Madurella mycetomatis metabolic activity at 2µM (%)) [%] |
| --- | --- | --- |
| CCOC(=O)C1=C[C@]2(CC)CCCN3CCc4c(n1c1ccccc41)[C@@H]32 [ONC0002865, vinpocetine] | 109.8 |  |
| CC(=O)Nc1ccc(OCC(O)CNC(C)C)cc1 (stereo not drawn) [ONC0002176, practolol] | 73.91 |  |
| CC(=O)[C@H]1CC[C@H]2[C@@H]3CC=C4C[C@@H](O)CC[C@]4(C)[C@H]3CC[C@]12C [ONC0003199, pregnenolone] | 77.25 |  |
| CCNC(=O)[C@@H]1CCCN1C(=O)[C@H](CCCNC(=N)N)NC(=O)[C@H](CC(C)C)NC(=O)[C@@H](C)NC(=O)[C@H](Cc1ccc(O)cc1)NC(=O)[C@H](CO)NC(=O)[C@H](Cc1c[nH]c2ccccc12)NC(=O)[C@H](Cc1c[nH]cn1)NC(=O)[C@@H]1CCC(=O)N1 [ONC0002202, alarelin acetate] | 212.3 |  |
| O=C(CCCN1CCC2(CC1)C(=O)NCN2c1ccccc1)c1ccc(F)cc1 [ONC0000014, spiperone] | 87.63 |  |
| O=[N+]([O-])c1ccccc1S(=O)(=O)NC[C@H]1CC[C@H](CNCC2CCc3ccccc3C2)CC1 (stereo partly drawn) [ONC0000121, ntncb] | 80.22 |  |
| C1=C/COCc2cc(ccc2OCCN2CCCC2)Nc2nccc(n2)-c2cccc(c2)COC/1 [ONC0004380, pacritinib sb1518] | 107.6 |  |
| O=C(c1ccc(Cl)cc1)N(Cc1ccccc1)C1CCCCC1 [ONC0001245, fpszm1] | 58.23 |  |
| c1ccc2sc(N3CCN(Cc4ccc5c(c4)OCO5)CC3)nc2c1 [ONC0000161, 214piperonylpiperazinylbenzothiazole] | 77.89 |  |
| CCCCCC(O)c1cccc(OCc2ccc3ccccc3n2)c1 (stereo not drawn) [ONC0005481, rev5901 l655238] | 92.78 |  |
| CCN(CC)c1ccc(C(=C2C=CC(=[N+](CC)CC)C=C2)c2ccccc2)cc1 [ONC0002765, brilliant green] | 123.8 |  |
| OC[C@H]1O[C@@H](O[C@@H]2[C@H](O)[C@@H](O)[C@H](O[C@H]3[C@H](O)[C@@H](O)C(O)O[C@@H]3CO)O[C@@H]2CO)[C@H](O)[C@@H](O)[C@H]1O (stereo partly drawn) [ONC0004130, 4galactosyllactose] | 126.3 |  |
| C[C@@H](NCCc1ccc(O)cc1)[C@@H](O)c1ccc(O)cc1 (racemic) [ONC0000689, ritodrine hydrochloride] | 122.8 |  |
| Nc1nc(=O)n([C@H]2C[C@H](O)[C@@H](CO)O2)cc1Cl [ONC0003690, 5chloro2deoxycytidine] | 55.79 |  |
| Clc1cccc(Cl)c1N=C1NCCN1 [ONC0004193, clonidine hydrochloride] | 96.49 |  |
| Nc1nc2nc[nH]c2c(=S)[nH]1 [ONC0003925, tioguanine] | 107.9 |  |
| CC(C)c1ccc(C(=O)NC(=N)N)cc1S(C)(=O)=O [ONC0004136, cariporide] | 93.97 |  |
| O=C(O)CN(CCN(CC(=O)O)CC(=O)O)CCN(CC(=O)O)CC(=O)O [ONC0005432, gadopenteticacid] |  | 103.1 |
| C[C@H]1c2cccc(O)c2C(=O)C2C(=O)[C@]3(O)C(=O)C(C(N)=O)C(=O)[C@@H](N(C)C)[C@@H]3[C@@H](O)[C@@H]21 (stereo partly drawn) [ONC0000682, doxycycline hydrochloride] | 94.49 |  |
| CCOC(=O)Nc1nc2ccccc2[nH]1 [ONC0004223, lobendazole] | 137.9 |  |

| SMILES | % viability [%] | % viability (Madurella mycetomatis metabolic activity at 2µM (%)) [%] |
| --- | --- | --- |
| CS(=O)(=O)c1ccc(Oc2cc(F)cc(C#N)c2)c2c1[C@H](O)C(F)(F)C2 [ONC0001118, pt2385] | 47.48 |  |
| Cc1ccc2c(Br)cc(Br)c(OC(=O)c3ccccc3)c2n1 [Broxaldine] | 3.407 |  |
| c1ccc(C(O[C@@H]2CCCN(CCc3ccc4c(c3)OCO4)C2)c2ccccc2)cc1 [ONC0003094, zamifenacin] | 77.83 |  |
| CCCC(=O)Nc1ccc(OCC(O)CNC(C)C)c(C(C)=O)c1 (stereo not drawn) [ONC0003369, acebutolol hydrochloride] | 44.26 |  |
| CO/N=C(/C(=O)NC1C(=O)N2C(C(=O)O)=C(C[N+]3(C)CCCC3)CSC12)c1csc(N)n1 (stereo not drawn) [ONC0000506, cefepime hydrochloride] | 66.95 |  |
| CN(C)c1ccc(-c2nc3c(N4CCN(CC(=O)Nc5nccs5)CC4)c(Cl)cnc3[nH]2)cc1 [ONC0004963, cct129202] | 95.03 |  |
| NS(=O)(=O)Nc1ncnc(OCCOc2ncc(Br)cn2)c1-c1ccc(Br)cc1 [ONC0002096, aprocitentan] | 65.83 |  |
| Cc1c(N)nc([C@H](CC(N)=O)NC[C@H](N)C(N)=O)nc1C(=O)N[C@H](C(=O)N[C@H](C)[C@@H](O)[C@H](C)C(=O)N[C@H](C(=O)NCCc1nc(-c2nc(C(=O)NCCCNCCCCN)cs2)cs1)[C@@H](C)O)[C@@H](O[C@@H]1O[C@@H](CO)[C@@H](O)[C@H](O)[C@@H]1O[C@@H]1O[C@H](CO)[C@@H](O)[C@H](OC(N)=O)[C@@H]1O)c1cnc[nH]1 [ONC0002990, bleomycetin] | 3.217 |  |
| Cc1cc(C)c(NC(=O)N(Cc2ccc3c(c2)Cc2ccccc2-3)C2CCCCCC2)c(C)c1 [ONC0000194, ym750] | 45.17 |  |
| C[C@]12C=CC(=O)C=C1CCC1C2[C@@H](O)C[C@@]2(C)C1CC[C@]2(O)C(=O)COC(=O)CCC(=O)O (stereo partly drawn) [ONC0004028, prednisolone hemisuccinate] | 62.59 |  |
| COc1ccc(/C=C/C(=O)O)cc1 [ONC0003824, trans4methoxycinnamicacid] | 65.15 |  |
| C[C@@H](O)[C@H]1C(=O)N2C(C(=O)[O-])=C([C@H]3CCCO3)S[C@H]12.C[C@@H](O)[C@H]1C(=O)N2C(C(=O)[O-])=C([C@H]3CCCO3)S[C@H]12.O.O.O.O.O.[Na+].[Na+] [ONC0000335, faropenem sodium hemipentahydrate] | 95.52 |  |
| C[C@H](Nc1ncnc2[nH]cnc12)c1cc2cccc(Cl)c2c(=O)n1-c1ccccc1 [ONC0004561, duvelisib ipi145 ink1197] | 69.33 |  |
| Cc1cc(O)c(-c2ccc([C@@H](C)CN)cc2)c2c1[nH]c(=O)c1sccc12 [ONC0001173, ots514] | 81.93 |  |
| CN1C2C[C@H](OC(=O)[C@H](CO)c3ccccc3)C[C@@H]1[C@@H](O)C2 [ONC0003283, anisodamine hydrobromide] | 41.57 |  |
| O=C(O)CCC(=O)O [ONC0003714, succinic acid] | 98.68 |  |
| O=C(O)/C=C/c1c[nH]cn1 [ONC0003737, cisurocanicacid] | 146.4 |  |
| Nc1ncnc2c1c(-c1cccc(OCc3ccccc3)c1)cn2C1CC(CN2CCCC2)C1 (stereo in doubt) [ONC0000263, nvpadw742] | 57.9 |  |
| CN(C)c1ccc(C(=C2C=CC(=[N+](C)C)C=C2)c2ccc(N(C)C)cc2)cc1 [ONC0000415, gentian violet] | 35.99 |  |
| CC(C)OC(=O)CNC(=O)[C@H](CS)NC(=O)CC[C@H](N)C(=O)O [ONC0002985, glutathionemonoisopropylester] | 70.59 |  |

| SMILES | % viability [%] | % viability (Madurella mycetomatis metabolic activity at 2µM (%)) [%] |
| --- | --- | --- |
| CCN(CC)CCNC(=O)COc1ccc(OC)cc1 [ONC0000676, mefexamide hydrochloride] | 93.51 |  |
| O=C(CC1CC(c2ccc(F)cc2F)=NO1)N1CCOCC1 (stereo not drawn) [ONC0000237, cpsi1306] | 89.07 |  |
| CCC(=O)NO [ONC0002308, zami633] | 45.69 |  |
| N[C@H](Cc1c[nH]cn1)C(=O)O [ONC0001939, dhistidine] | 75.44 |  |
| COc1ccc2[nH]c(C(=O)c3ccccc3)cc2c1 [ONC0001898, d64131] | 78.99 |  |
| Cc1c[nH]c(-c2cnc(NCCNc3ccc(C#N)cn3)nc2-c2ccc(Cl)cc2Cl)n1 [ONC0004531, chir99021 ct99021 hcl] | 57.04 |  |
| c1cnc(NCc2ccc(CNc3ncccn3)cc2)nc1 [ONC0002000, msx122] | 83.13 |  |
| CCOc1nc2cccc(C(=O)OC(C)OC(=O)OC3CCCCC3)c2n1Cc1ccc(-c2ccccc2-c2nnn[nH]2)cc1 (stereo not drawn) [ONC0004302, candesartan cilextil] | 98.1 |  |
| O=C(Nc1cccc(Cl)c1)c1ccccn1 [ONC0004653, vu 0364770] | 68.57 |  |
| CCN(CC)CCN1C(=O)C(=Cc2ccc(OC)cc2)Nc2ccccc21 [ONC0005609, caroverine] | 42.25 |  |
| O=c1[nH]c2ccccc2n1C1CCN(CCCC(c2ccc(F)cc2)c2ccc(F)cc2)CC1 [ONC0000675, pimozide] | 106.9 |  |
| CCOC(=O)c1ccc(N)cc1 [ONC0003279, benzocaine] | 69.74 |  |
| CN1CCN(C(=O)C2C(C(=O)O)[C@@H]3CC[C@H]2O3)CC1 (stereo partly drawn) [ONC0001871, lb100] | 109.3 |  |
| NC(=O)[C@H]1CCS[C@@H]2C[C@]3(CCCN3C(=O)Cc3ccc(NC(=O)COc4ccc(Cl)cc4Cl)cc3)C(=O)N12 [ONC0001082, st 2825] | 47.43 |  |
| COc1ccc(NS(=O)(=O)c2ccc(N)cc2)nn1 [ONC0000622, sulfamethoxypyridazine] | 113.3 |  |
| CC(=O)[C@]1(O)Cc2c(O)c3c(c(O)c2[C@@H](O[C@H]2C[C@H](N)[C@H](O)[C@H](C)O2)C1)C(=O)c1ccccc1C3=O [ONC0004533, idarubicin hcl] | 43.23 |  |
| CNC(=O)c1ccc2cc([C@]3(O)CCn4cncc43)ccc2c1 [ONC0004670, tak700 orteronel] | 115.9 |  |
| C[C@]12CCC(=O)C=C1CCC1C2C(=O)C[C@@]2(C)C1CC[C@]2(O)C(=O)CO (stereo partly drawn) [ONC0005338, cortisone] | 64.83 |  |
| CC1=CC(=O)NS(=O)(=O)O1 [ONC0005569, acesulfame potassium] | 46 |  |
| CO[C@H](C(=O)[C@@H](O)[C@@H](C)O)[C@@H]1Cc2cc3cc(O[C@H]4C[C@@H](O[C@H]5C[C@@H](O)[C@H](O)[C@@H](C)O5)[C@@H](O)[C@@H](C)O4)c(C)c(O)c3c(O)c2C(=O)[C@H]1O[C@H]1C[C@@H](O[C@H]2C[C@@H](O[C@H]3C[C@](C)(O)[C@H](O)[C@@H](C)O3)[C@H](O)[C@@H](C)O2)[C@H](O)[C@@H](C)O1 [ONC0003516, plicamycin mithramycin] | 50.92 |  |

From publication PMC12670160, “A drug-repurposing screen of FDA- and EMA-approved drugs identifies two NF-κB inhibitors active against eumycetoma” (Journal of Antimicrobial Chemotherapy, 2025)
